The entries come from a sample that favours hits as a whole.
AmpC no deterg: inhibitors of E. coli AmpC beta-lactamase without detergent; AmpC nitrocefin hydrolysis, absorbance 480 nm, 0.0001% Triton; Potency, µM (series often up to 57.1 µM), for the others: at the top dose activity change, negative = inhibition, actives largely listed as inhibitors; P00811; actives 0.52% (n = 330,000);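 also: potency is read from the fitted curve at half-maximal effect; plate controls were no compound for no effect and no enzyme for full effect; nearly all actives have a fitted effect of over 20% in size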
Target sequence (P00811 whole entry, looked up): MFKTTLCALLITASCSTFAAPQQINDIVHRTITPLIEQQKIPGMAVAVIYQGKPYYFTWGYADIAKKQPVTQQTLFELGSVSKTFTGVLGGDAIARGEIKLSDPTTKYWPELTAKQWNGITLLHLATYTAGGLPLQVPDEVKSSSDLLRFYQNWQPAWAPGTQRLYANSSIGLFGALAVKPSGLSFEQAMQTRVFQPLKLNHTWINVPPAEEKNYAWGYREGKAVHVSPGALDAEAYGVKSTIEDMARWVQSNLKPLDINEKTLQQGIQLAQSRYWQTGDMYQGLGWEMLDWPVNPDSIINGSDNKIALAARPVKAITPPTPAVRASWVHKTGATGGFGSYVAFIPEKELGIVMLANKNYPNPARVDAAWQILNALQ
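20 mM phosphate pH 7.0 + 0.01% (detergent screen) or 0.0001% Triton X-100; 5.3 nM AmpC reagent; cpd preinc 15 min RT; nitrocefin (800 uM stock) to start; A480 q20 s × 4 min; Activity was normalised to no-enzyme and no-compound control wells.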
CHX counter: counter-screen for Shiga toxin inhibitors: cycloheximide protein synthesis inhibition. cell reporter, cycloheximide protein synthesis inhibition counterscreen. max response, %. actives 12% (n = 300,000). AID 2314; in the data active = max response mostly above about 13%, no sharp cut-off; inactive = mostly below about 14%; also: read at 38.3 µM for the half of the compounds with a filed dose; 0% is about no effect
Shiga inhibitor: blocks Shiga toxin action in Vero cells | Vero cells, Shiga toxin protein synthesis inhibition reporter | inhibition, % at 38.7 µM | actives 9.2% (n = 290,000); in the data active = inhibition mostly above about 28%, no sharp cut-off; inactive = mostly below about 43%; also: 0% is about no effect
NS1 function inh: influenza NS1 inhibition | AID 2326 | Potency, µM (series often up to 46.1 µM), for inactives: at the highest dose activity, positive = more growth | actives 0.4% (n = 270,000); calls by dose curve; also: potency is read from the fitted curve at half-maximal effect; actives are rising curves; nearly all actives have a fitted effect of over 50% in size
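Growth recovery, yeast-based: influenza A NS1 expressed in S. cerevisiae causes slow growth, and suppressors are detected by OD600. The parent strain without NS1 is used as positive control.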
AmpC detergent: AmpC beta-lactamase inhibition with detergent present. P00811. AmpC hydrolysis of nitrocefin, absorbance 480 nm, 0.01% Triton. Potency, µM (top dose mostly 114 µM), for inactives: top-dose activity change, negative = inhibition, hits mostly inhibitors. actives 0.041% (n = 370,000);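 also: potency is read from the fitted curve at half-maximal effect; 0% = no-compound wells and -100% = no-enzyme wells; nearly all actives have a fitted effect of over 25% in size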
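AmpC (5.3 nM in the dispensed reagent) in 20 mM phosphate pH 7.0 with 0.01% (detergent screen) or 0.0001% Triton X-100 was preincubated with compounds for 15 min at room temperature. Nitrocefin was then added from an 800 uM solution, and hydrolysis was followed at 480 nm.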
The depositor's hits bear a star; u = inconclusive; x = not tested or not shown; + = active, no number; ! = not confirmed by another sample. Unless noted, calls follow the shape of the dose curve; as a rule, active = well fitted curve in the direction sought with a large enough effect; inconclusive = small, poorly fitted or top-dose-only effect, or another doubt; inactive = no such curve, though single readings can be large; an effect the other way counts as inactive or inconclusive.

SMILES	AmpC no deterg	CHX counter	Shiga inhibitor	NS1 function inh	AmpC detergent
CC1CCc2sc(C(=O)NC3CCCCC3)cc2C1 (stereo unspecified)	-36.6%	x	x	x	u
O=C(Nc1nc(-c2cccc3ccccc23)cs1)c1cnccn1	10.4%	7.1	42.4	23.4%	-4.4%
CC1CC=CC2C1C(=O)N(Cc1ccccc1)C2c1ccc(-c2cc3ccccc3s2)cc1F (stereo unspecified)	x	48.8*	96.4*	x	x
CC(C(=O)N1CCCCC1)n1sc2ccccc2c1=O (stereo unspecified)	-5.4%	31.3*	67.4*	-0.1%	0.9%
CC(C)NC(=O)C(C)Oc1ccc(S(=O)(=O)NCc2ccc3c(c2)OCO3)cc1 (stereo unspecified)	-3.1%	-2.0	x	12.9%	-2.7%
Cc1cc(C)c2nc(N(CCN(C)C)C(=O)c3ccc(S(=O)(=O)N(C)CC4CCCO4)cc3)sc2c1 (stereo unspecified)	117.8%	22.4*	57.9	1.1%	2.9%
N#C/C(=C(/O)CN1CCCC1)c1nc(-c2ccccc2)cs1	-9.7%	33.3*	119.9*	8.2%	-3.3%
CN(C)/C=C1\N=C(c2ccc3c(c2)OCO3)OC1=O	-20.7%	27.5*	63.9*	-11.0%	-2.6%
CC1(C)OC(=O)C(=NNc2ccccc2[N+](=O)[O-])C(=O)O1	-14.6%	-0.3	45.7	-30.6%	-3.7%
O=c1/c(=C\c2cccnc2)sc2nc3ccccc3n12	-22.0%	31.3*	127.2*	-2.7%	u
COc1ccc(NC(=O)c2cnn(-c3ccccc3)c2C)cc1OC	-6.7%	38.7*	79.9*	-22.6%	-11.8%
O=C(Nc1ccc(Cl)cc1[N+](=O)[O-])c1ccc2c(c1)OCCO2	-15.2%	39.9*	66.8*	5.5%	-1.6%
O=C(NCC1CCCO1)c1cc(-c2ccc(Cl)cc2Cl)on1 (stereo unspecified)	29.8%	51.6*	75.2*	-4.1%	-5.7%
O=C(NC(=S)Nc1ccccc1C(=O)O)c1cncc(Br)c1	-30.6%	1.6	x	10.9%	u
COc1ccc(Cc2nc3ccc(C(=O)N4CCCN(C=O)CC4)cc3o2)cc1	-5.9%	15.3	29.6	3.9%	-8.4%
CCOc1ccc(N/C=C/C(=O)c2ccc3ccccc3c2)c([N+](=O)[O-])c1	-9.6%	15.0	34.4	3.5%	1.7%
O=C(Nc1ccccc1F)c1ccc(Br)o1	-11.1%	55.3*	+!	6.1%	-8.5%
O=C1C2CC=C(Cl)CC2C(=O)N1CCc1c[nH]c2ccccc12 (stereo unspecified)	-8.4%	21.6*	46.6*	-32.0%	0.9%
CC(=O)n1cc(/C=N/NC(=O)c2cccc(O)c2)c2ccccc21	11.2µM*	36.0*	59.3*	2.2%	-8.7%
Cn1cnc2cc(NCc3cccs3)ccc21	-13.5%	24.1*	65.5*	x	5.6%
O=C(CSc1ncnc2scc(-c3ccc(F)cc3)c12)c1ccc2c(c1)OCCO2	-24.2%	15.8*	14.9	u	u
CCOC(=O)c1c(C)[nH]c(C)c1S(=O)(=O)NCC(=O)Nc1ccccn1	-11.8%	2.7	12.6	7.0%	-12.3%
Cc1ccccc1CN1CCN(c2nc3ccccc3s2)CC1	30.3%	50.9*	62.9*	-2.6%	-2.8%
COc1ccc(NC(=O)C2CC(=O)N/C(=N/N=C/c3ccccc3)S2)cc1 (stereo unspecified)	-10.8%	0.4	-5.3	5.3%	-4.7%
Cc1ccc(Cn2c(SCC(=O)NCc3ccccc3Cl)nc3ccsc3c2=O)cc1	x	x	x	x	2.7%
SMILES	AmpC no deterg	CHX counter	Shiga inhibitor	NS1 function inh	AmpC detergent
O=C(O)c1ccc(CCN2CCN(CC=Cc3ccc(Cl)cc3)CC2)cc1	x	5.3	-7.4	x	x
CC[C@H](C)[C@H](NC(=O)[C@H](Cc1ccc(O)cc1)NC(=O)[C@@H]1CCCN1C(=O)[C@H](CCCN=C(N)N)NC(=O)[C@H](CCCN=C(N)N)NC(=O)[C@@H]1CCCN1C(=O)[C@H](CCCCN)NC(=O)[C@H](CC(N)=O)NC(=O)[C@H](CCC(N)=O)NC(=O)[C@H](Cc1ccc(O)cc1)NC(=O)[C@H](CC(C)C)NC(=O)[C@@H]1CCC(=O)N1)C(=O)N[C@@H](CC(C)C)C(=O)O	x	-6.7	-6.2	x	x
Cn1c(CSc2nc3ccccc3s2)n[nH]c1=S	-11.2%	15.0*	18.1	-4.8%	2.2%
COC(=O)C(CC(=O)c1ccccc1)CC(=O)c1ccccc1	-3.7%	17.5*	42.7*	-3.2%	-6.0%
Cc1cccc(NCc2cccc3ccccc23)n1	-35.2%	41.1*	54.4	-17.8%	0.0%
Nc1nc2ccc(Cc3ccncc3)cc2s1	-14.5%	20.4*	77.5*	-0.3%	5.2%
Cc1cc(OCCCC(=O)N2CCCCC2)cc(C)c1Cl	124.7%	12.6*	31.6*	-72.2%	-1.1%
O=C(CN1CCCCC1)NC(=O)NC1CCCC1	-2.7%	23.2*	55.5*	x	-3.3%
O=C(Nc1ccc2[nH]c(=O)c(=O)[nH]c2c1)c1cccc(F)c1	x	x	x	x	3.7%
Cc1onc(-c2c(Cl)cccc2Cl)c1NC(=O)NNc1ccccn1	-10.4%	28.8*	8.7	-0.2%	-14.5%
Cc1ccc(C(=O)CSc2nnc(-c3ccco3)n2Cc2ccccc2)cc1	14.2%	22.4*	89.7	-24.6%	u
CCC1(c2ccc(F)cc2)NC(=O)N(CC(=O)Nc2cccnc2Cl)C1=O (stereo unspecified)	-18.9%	x	x	x	6.3%
COc1ccc(-c2nnc(SCC(=O)c3ccc(NC(C)=O)cc3)o2)cc1OC	x	x	x	x	8.4%
O=C(Nc1ccccc1)/C(=C/c1ccc(O)cc1)NC(=O)c1ccco1	-18.1%	-4.9	-11.2	12.8%	-3.7%
CCn1c2ccc(C)cc2c2nc3cc(C(=O)O)ccc3nc21	-21.6%	43.6*	61.4*	-27.5%	-6.0%
CC[C@@]1(c2ccccc2)C(=O)N(C(=O)OC)N1C(=O)OC	-21.0%	4.8	2.7	18.1%	5.5%
Cc1ccccc1-c1nnc(-c2ccc(Br)cc2)o1	-17.7%	20.5*	52.8	-19.6%	3.2%
COc1ccccc1Nc1ccc(NC(=O)c2cccc([N+](=O)[O-])c2C)cc1	3.16µM*	30.1*	55.2*	14.7%	0.9%
O=C(NCc1ccccn1)Nc1ccc(F)c(Cl)c1	-14.7%	6.5	9.5	1.8%	4.4%
CNc1c([N+](=O)[O-])cnn1-c1ccc(F)cc1	0.7%	-1.2	-1.1	8.2%	0.3%
O=C(Nc1ccc(F)c(Cl)c1)c1ccc2c(c1)OCO2	-30.2%	50.8*	105.3*	-26.4%	-7.9%
FC(F)(F)c1nc2cc3nc4ccccc4[nH]c3cc2n1	24.9%	38.6*	68.7*	-76.6%	0.6%
COc1cccc(N2C(=O)N(Cc3ccc(C#N)cc3)c3ccccc3S2(=O)=O)c1	x	x	x	x	-4.8%
CNC(=S)NCCCCc1cnc[nH]1	x	-1.4	-6.9	x	x
Cc1nc(NC(=O)c2ccncc2)sc1C(=O)N(C)C	-35.1%	9.6	-11.6	3.8%	-8.6%
CC(=O)Cn1cnc2c(cnn2-c2ccc(C)c(C)c2)c1=O	2.5%	54.3*	91.2*	0.7%	2.4%
O=C(CS(=O)(=O)c1c[nH]c2ccccc12)NC1CCCCC1	0.501µM*	-2.4	2.0	-1.5%	-12.2%
Cc1ccc(-n2nc(C)c3c(C(=O)NCc4ccccc4)cc(C4CC4)nc32)cc1	x	x	x	x	4.6%
O=C(O)c1ccc2oc(SCC(=O)N3CCCCC3)nc2c1	-14.8%	22.9*	58.0*	0.6%	-3.5%

High-throughput results deposited in PubChem BioAssay by National Center for Advancing Translational Sciences (NCATS).
